Compound activity (PubChem BioAssay)
Ins promoter up: insulin promoter activators in MIN6 cells, imaging, high-content screening, mouse beta cells | AID 1625, 2009 | MIN6 insulin promoter-GFP reporter; hits give high values | 0.3% of 190,000 active | z-score at 5 µM;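 active means z-score above 3 at 5 µM with at least 500 cells counted in the well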
L major viab: Leishmania major promastigote growth inhibition, primary screen. Leishmania major promastigotes, resazurin fluorescence viability. inhibition, % at 10 µM. 9% of 200,000 active. AID 1063, 2008; in the data active means inhibition above about 50%;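 further: promastigotes grown with compound for 44 hours at 28 °C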
Insulin prom inh: inhibitors of insulin promoter-driven GFP, primary screen, imaging, TRM-6 cells (human fetal islet line), eGFP reporter, cell count; reporter expression induced with tamoxifen; inhibition, % at 2 µM; 0.9% of 130,000 active; AID 1273, 2008;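 active means inhibition above the mean plus 3 SD, with well images judged a real hit on visual review, cut at about 60% in these data, passing the limit was not always enough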
Autophagy HCS: autophagy modulators in MEF cells, primary screen, imaging, high-content, MEF GFP-LC3. AID 463193, 2010. MEF GFP-LC3 puncta imaging; test concentration mostly 10 µM. 0.98% of 190,000 active. calls only at 10 µM (by protocol);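 active means percentage of spot-positive cells more than 3 SD above its plate mean, without a fluorescence outlier flag or 80% toxicity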;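 further: spot-positive cell cutoff set from DMSO-treated cells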
WT yeast gro inh: growth inhibition of WT strain, primary screen, mitochondrial fusion inhibitor project, WT and mutant strains, chemical genetic. inhibition, % at 10 µM. mitochondrial fusion phenotypic screen. 2.1% of 190,000 active; in the data active means inhibition above about 58%; tested in S. cerevisiae
The depositor's hits bear a star; i = inactive; nt = no result shown; + = active, no number. Rows were chosen to be rich in hits. Some 11% of all compounds tested hit in one or more screens of this group.

SMILES	Ins promoter up	L major viab	Insulin prom inh	Autophagy HCS	WT yeast gro inh
Cc1cn([C@H]2C[C@H](N=[N+]=[N-])[C@@H](CO)O2)c(=O)[nH]c1=O	nt	-3	18	i	-1
N#CCCN(Cc1ccccc1)C(=S)Nc1ccccc1	-0.87	52*	-15	i	-11
COc1ccc2nc(Nc3ccc4c(c3)OCO4)sc2c1	0.46	-6	nt	i	-10
CCN(Cc1ccccc1)C(=O)C1CCN(CC2CC=CCC2)CC1 (centres undefined)	-0.77	98*	-8	i	9
CCOC(=O)C1C(=O)C=C(/C=C/c2ccc(N(C)C)cc2)CC1c1ccccc1 (centres undefined)	9.8*	7	nt	+	-32
O=C1CCCN1CCC1CCCCN1Cc1nc(-c2cnccn2)no1 (centres undefined)	-0.04	5	nt	i	-2
COc1ccc2ccccc2c1CN1CCN(Cc2ccccc2)CC1	-1.9	56*	78*	i	-1
COc1cc(C(=O)N(c2ccc(C)c(C)c2)C2C=CS(=O)(=O)C2)cc(OC)c1OC (centres undefined)	-0.17	-3	-42	i	-2
CCCCn1nc2cc(C(=O)NCC34CC5CC(CC(C5)C3)C4)ccc2c1OC	-0.38	59*	nt	i	10
Cc1ccc(NC(=O)Nc2ccc(F)cc2)cc1Cl	nt	-6	nt	i	28
CN(C)S(=O)(=O)c1ccc(NC(=O)CN2CCC(Cc3ccccc3)CC2)cc1	-1.6	76*	14	i	12
O=C(NC1CCCCCC1)C(=S)NC1CCCCC1	nt	-4	nt	i	-3
Cn1c(CNC(=O)c2cccs2)nnc1SCC(=O)Nc1ccccc1	0.31	-7	-21	i	-1
CC1CC1C(=O)OCC(=O)NC(=O)NC12CC3CC(CC(C3)C1)C2 (centres undefined)	-1.2	5	100*	i	2
O=C(O)c1cn[nH]c1-n1cnnn1	nt	-7	-19	i	-8
CC1=NNC(=O)/C1=C\c1cn(-c2ccccc2)nc1-c1ccc(Cl)cc1	0.35	101*	27	+	11
CC[n+]1c(S(=O)(=O)[O-])ccc2ccc(C)cc21	0.08	-5	nt	i	6
CN(c1ccccc1C(=O)N1CCN(Cc2ccc3c(c2)OCO3)CC1)S(C)(=O)=O	nt	-4	-35	i	-1
COc1ccccc1Nc1nc(Cl)c(C=O)s1	3.2*	3	nt	i	-11
COc1ccc(C)cc1NC(=O)CCCN1C(=S)NC(C)(C)CC1C (centres undefined)	nt	-3	-25	i	-22
O=S(=O)(c1ccccc1)c1cnn(-c2ccccc2)c1-c1ccc(F)cc1	-0.21	50*	-30	i	7
COC(=O)c1cc2sccc2n1Cc1nc(-c2ccc(Cl)cc2)oc1C	0.7	6	nt	i	3
Cc1ccc(S(=O)(=O)CCSc2nc(C)cc(C(F)(F)F)c2C#N)cc1	nt	7	-106	+	16
CN(Cc1cccs1)CC(O)COCc1ccco1 (centres undefined)	-0.11	-1	5	i	-10
OCCNCc1cc(Br)ccc1OCc1ccccc1	0.15	4	nt	i	3
SMILES	Ins promoter up	L major viab	Insulin prom inh	Autophagy HCS	WT yeast gro inh
O=C(CCl)N(Cc1ccccc1)c1ccccc1	nt	79*	i	i	-29
COc1cc(OC)cc(C(=O)NC(=S)NNC(=O)c2cnccn2)c1	-0.47	100*	nt	i	-7
COc1ccc(Br)cc1/C(C)=N/NC1=NCCN1	-3.4	52*	-79	i	9
CCCc1[nH]nc2c1C(c1ccc(O)cc1OCC)C(C#N)=C(N)O2 (centres undefined)	-0.68	56*	nt	i	-1
Cc1cc(C)n(C(=O)C2CCCN2S(=O)(=O)c2ccc(Cl)cc2)n1 (centres undefined)	0.8	-7	nt	i	26
Cc1cc(NC(=O)C2CCCCC2)nc2c1c(=O)oc1ccccc12	0.13	13	nt	i	81*
COc1ccc2c(C)cc(SCC(=O)N(C)C3CCS(=O)(=O)C3)nc2c1 (centres undefined)	nt	3	nt	+	15
CC1(C)Cc2c(c(N3CCOCC3)nc3sc4c(NN)ncnc4c23)CS1	-0.57	97*	-30	i	11
CN(Cc1ccco1)C(=O)Cn1nc(-c2ccc(Cl)cc2)ccc1=O	nt	-2	-5	i	1
